Experimental data reported in ChEMBL document CHEMBL4888484, “Replenishing the malaria drug discovery pipeline: Screening and hit evaluation of the MMV Hit Generation Library 1 (HGL1) against asexual blood stage Plasmodium falciparum ,using a nano luciferase reporter read-out” (2022).
Screen size: about 150,000 compounds; about 540 (0.36%) showed an effect of 50% or more. The entries come from a sample that favours strong results as a whole.

These molecules were tested on Plasmodium falciparum (assay: Primary screen in NF54 nanoGlo assay, in single point, at 2uM, 72h; a lower Z score goes with more inhibition). Conditions: timepoint 72 hour.
Format: functional, Erythrocyte

Row | SMILES | % Inhibition [%] | Z score
1 | O=C(Nc1cccnc1)c1cccc(Oc2cccc(C(F)(F)F)c2)c1 | -13 | 1.85
2 | Cc1cccc2ncnc(N(C)C3CC[S+]([O-])CC3)c12 (centres undefined) | 3 | -0.52
3 | Cc1ccc(CS(=O)(=O)N2CCC3CCN(C)CC32)c(F)c1 (centres undefined) | -7 | 1.13
4 | CC(C)CC[C@@H](CCNC1CCN(C)CC1)c1ccc(Cl)cc1 | 63 | -7.69
5 | Cc1ncsc1CCNC(=O)[C@H]1CCN(c2ccc(C(F)(F)F)cn2)C1 | -4 | 0.7
6 | c1ccc2[nH]c(C3CCN(c4nn5cnnc5c5ccccc45)CC3)nc2c1 | -15 | 2.33
7 | Cc1cnc(C(=O)NC2CCCCCCC2)cn1 | 18 | -2.33
8 | CCc1cnc(CN2CCC[C@H]2c2noc(CC)n2)o1 | -10 | 1.41
9 | O=C(Nc1[nH]c(=O)ncc1F)c1cc(F)c(F)cc1Br | 91 | -7.85
10 | O=C(c1n[nH]c2c1CCc1ccccc1-2)N1CCCCCC1 | -15 | 1.3
11 | CCOc1ccccc1C(=O)N1CCC[C@](c2nnnn2CCC(C)C)(N(C)C)C1 | -2 | 0.29
12 | CCc1nsc(N2CC(C)N(CC#N)C(C)C2)n1 (centres undefined) | -3 | 0.45
13 | CC[C@H]1CN2C=NC(N3CCN(C(=O)Nc4cc(F)cc(F)c4)CC3)=CC2=N1 | 68 | -4.25
14 | Cc1ccc2nc(CN3CCS(=O)(=O)C(C)C3C)cn2c1 (centres undefined) | -13 | 1.17
15 | CCc1nnc2c(S(=O)(=O)N(Cc3cccc(Cl)c3)c3ccccc3)cccn12 | -17 | 2.2
16 | COc1cc([C@H](CC(=O)NC2CCN(Cc3ccccc3)CC2)N2Cc3ccccc3C2=O)cc(OC)c1OC | 68 | -9.85
17 | CC1=CC(=[N+](CCO)CCO)C=C/C1=C(\c1ccc(N(CCO)CCO)cc1C)c1ccccc1Cl | 86 | -10.15
18 | COc1ccnc(-c2ccc(F)c3cccnc23)c1 | -4 | 0.58
19 | COc1ccc(-c2nccn3cc(C(=O)N4CCCCCC4)nc23)cc1 | 51 | 0.03
20 | COc1cccc(OC2CN(C[C@H]3COc4ccccc4O3)C2)c1 | 3 | -0.59
21 | Cc1c(C(c2c(C)n(C)n(-c3ccccc3)c2=O)c2c[nH]c3ccccc23)c(=O)n(-c2ccccc2)n1C | -6 | 0.93
22 | Cn1nc(NC(=O)c2ccccc2)c2c1CCN(C(=O)C1CCC1)C2 | -10 | 0.86
23 | COCCN1CC[C@H](c2ncnn2C2CCCCC2)C1 | -7 | 1.3
24 | CN1CC[C@@H](CNC(=O)c2ccnc3c2ncn3C)[C@@H]1c1cccnc1 | 1 | -0.18
25 | COc1ccc(NC(=O)[C@H](NC(=O)Cc2c[nH]c3ccccc23)c2ccc(C)cc2)cc1 | -9 | 1.46
26 | COc1ccc(-c2cc(N3CC[C@H](NC(=O)c4ccc(C)cc4)C3)[nH]n2)cc1 | -10 | 1.05

Row | SMILES | % Inhibition [%] | Z score
27 | O=c1c2ccoc2ccn1Cc1ccc(OC(F)F)cc1 | -8 | 0.89
28 | CC(C)NC(=O)CN(C)CC(=O)Nc1cc(C2CCCC2)nn1-c1ccccc1 | 1 | -0.16
29 | Cc1ccc(-c2cccc(C(=O)NCC3CCOCC3)c2)c(C)n1 | -2 | 0.22
30 | CC1CN(C(=O)Cc2csc(-c3cccnc3)n2)CC(C)O1 (centres undefined) | -15 | 2
31 | O[C@@H](Cc1ccc2ccccc2n1)c1ccccc1 | 33 | 0.78
32 | CN(c1cnn(C)c1)S(=O)(=O)c1ccccc1 | -12 | 1.93
33 | Cc1cc(C(=O)N2CCOC3(CCS(=O)(=O)CC3)C2)c(C)s1 | -13 | 1.28
34 | O=C(NCC(O)c1ccccc1Cl)C1CCCN1 (centres undefined) | 1 | -0.1
35 | CC(C)c1cc(-c2nc(-c3ccccn3)no2)[nH]n1 | -11 | 1.24
36 | O=C(Nc1ccc(-c2c3ccccc3c(-c3ccc(NC(=O)c4cccc5ccccc45)cc3)c3ccccc23)cc1)c1cccc2ccccc12 | -8 | 1.08
37 | Cc1cccc(N2CCN(C(=O)c3cn4c(n3)COCC4)CC2)c1C | -8 | 1.36
38 | O=C1C2C3C=CC(C3=C3CCCCC3)C2C(=O)N1c1cccc(Cl)c1 (centres undefined) | 51 | -1.24
39 | OC1CCN(Cc2ccc(CNc3ccc(F)cn3)cc2)CC1 | -6 | 0.93
40 | CCn1ccc(C(=O)N2CCc3cc4ccc3[C@@H]2c2cccc(c2)OCCCNC(=O)c2cc(ccc2O)O4)cc1=O | 7 | -1.26
41 | CC(NCC(O)Cn1c(-c2ccccc2)c(-c2ccccc2)c2ccc3ccccc3c21)c1ccccc1 (centres undefined) | 88 | -10.69
42 | O=C(Nc1nncs1)c1occc1-c1ccccc1 | -6 | 0.51
43 | Cn1nccc1[C@@H](O)CNC(=O)C1(c2cccnc2)CC2(CCC2)C1 | -8 | 1.59
44 | Cc1cc(C)cc(CCNC(=O)CN(C)S(C)(=O)=O)c1 | -4 | 0.7
45 | CC(C)c1cc(=O)[nH]c(-n2nc(C3CC3)cc2NC(=O)COc2ccc3ccccc3c2)n1 | 54 | -12.73
46 | COC[C@H]1CN(C)CC12CCN(C(=O)Cc1ccc(Cl)cc1)CC2 | 9 | -1.07
47 | Cn1nccc1NC(=O)Cn1ncc2cc(-c3cccc4cccnc34)ccc21 | 0 | -0.05
48 | CN(C)C1(CNc2ncc(F)cn2)CCCC1 | -3 | 0.48
49 | CCOC(=O)N1CCC(C)(CN2CCS(=O)(=O)C[C@@H](C)C2)CC1 | -13 | 1.46
50 | Cc1c2c(=O)n(-c3nc4ccccc4s3)n(CC(=O)Nc3ccc(F)cc3)c2cc(=O)n1CCCN1CCOCC1 | -30 | 3.47
51 | Cc1cc(CC(=O)N[C@@H](C)c2nc(-c3cccnc3)cs2)no1 | -5 | 0.5
52 | CC1(C)CO[C@@H](CC(=O)N2CCOC3(CCS(=O)(=O)CC3)C2)C1 | 0 | 0.06
